# Measured values reported in paper PMC4336329 (PLoS ONE, 2015).
# Out of some 310,000 compounds screened, about 14,000 (4.5%) showed an effect of 50% or more. The effect is printed as a negative number. The full list was thinned out, with strong results kept by preference.
# Target: human ether-à-go-go-related gene (hERG) potassium channel (human, UniProt Q12809)
# Assay: primary screen, population patch clamp on CHO cells stably expressing hERG; higher = less effect of the substance
# 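Note: peak tail current of the secondary pulse compared with the same well before compound.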
# Chain of human ether-à-go-go-related gene (hERG) potassium channel (Q12809 whole entry, looked up): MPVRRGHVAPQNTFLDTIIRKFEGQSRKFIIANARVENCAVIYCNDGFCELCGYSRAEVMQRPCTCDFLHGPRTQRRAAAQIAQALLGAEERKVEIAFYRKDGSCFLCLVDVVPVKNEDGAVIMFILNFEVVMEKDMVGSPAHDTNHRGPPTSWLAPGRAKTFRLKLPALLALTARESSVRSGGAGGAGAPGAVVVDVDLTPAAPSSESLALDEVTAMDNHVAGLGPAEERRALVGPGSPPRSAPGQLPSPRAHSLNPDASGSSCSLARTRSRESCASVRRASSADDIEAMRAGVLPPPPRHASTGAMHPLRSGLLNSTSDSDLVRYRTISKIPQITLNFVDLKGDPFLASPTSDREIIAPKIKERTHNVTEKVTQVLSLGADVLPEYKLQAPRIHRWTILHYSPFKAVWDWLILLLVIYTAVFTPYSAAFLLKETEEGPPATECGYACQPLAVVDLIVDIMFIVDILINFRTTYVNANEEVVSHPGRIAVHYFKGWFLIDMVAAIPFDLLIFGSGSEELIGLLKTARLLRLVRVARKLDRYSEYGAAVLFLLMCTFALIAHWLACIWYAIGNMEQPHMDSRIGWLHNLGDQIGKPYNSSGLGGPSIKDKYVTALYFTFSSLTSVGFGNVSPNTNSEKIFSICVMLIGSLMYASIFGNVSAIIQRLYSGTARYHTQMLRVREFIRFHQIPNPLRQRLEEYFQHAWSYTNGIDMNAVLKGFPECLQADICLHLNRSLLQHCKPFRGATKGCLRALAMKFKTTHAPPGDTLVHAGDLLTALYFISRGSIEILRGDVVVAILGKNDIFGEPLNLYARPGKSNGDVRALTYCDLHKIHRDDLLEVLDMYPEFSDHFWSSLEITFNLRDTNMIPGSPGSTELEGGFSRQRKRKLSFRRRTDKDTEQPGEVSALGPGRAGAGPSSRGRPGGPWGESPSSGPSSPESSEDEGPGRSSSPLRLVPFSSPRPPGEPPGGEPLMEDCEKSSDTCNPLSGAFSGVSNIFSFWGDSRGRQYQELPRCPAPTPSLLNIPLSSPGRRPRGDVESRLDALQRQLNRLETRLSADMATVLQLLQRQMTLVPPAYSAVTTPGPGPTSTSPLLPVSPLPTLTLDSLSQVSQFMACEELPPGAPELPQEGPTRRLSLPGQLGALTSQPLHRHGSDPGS
row,SMILES,"hERG current change (%, negative = inhibition) at 10uM [%]"
1,COc1ccc(C2=Nn3c(nnc3-c3ccc(OC)cc3)SC2)cc1,-55
2,COc1ccc(CNC(=O)CN(Cc2ccc(C)cc2)S(=O)(=O)c2ccc(Cl)cc2)cc1,-50.9
3,Clc1ccccc1-c1ccc(/C=N/n2cnnc2)o1,-24.1
4,CC(C)Nc1nc(SC(C)C(=O)Nc2ccccc2)nc(N(C)C)n1 (centres unmarked),-51.4
5,O.O=C(OCC1OC2C(Oc3nc(=O)ccn32)C1O)c1ccccc1 (centres unmarked),-0.213
6,Cc1nc2ncnn2c(N2CCN(C(=O)c3cccc(F)c3)CC2)c1C,-49.3
7,COc1ccccc1NC(=O)Cn1cnc2sc(C(=O)Nc3cc(OC)c(OC)c(OC)c3)c(C)c2c1=O,27.8
8,CCN(CC)S(=O)(=O)N1CCC(C(=O)NCc2ccc(C)cc2)CC1,-16.9
9,COc1ccc(/C(C)=N/NC(=O)CNC(=O)/C=C\c2ccccc2)c(OC)c1,-9.28
10,CCC(=O)Nc1cc(-c2nn(CC(=O)N3CCCCC3)c(=O)c3ccccc23)ccc1N1CCOCC1,3.05
11,O=C(NNS(=O)(=O)c1cccc(Cl)c1)c1cc(-c2ccc(F)cc2)nc2ccccc12,11.6
12,COC(=O)c1[nH]c2ccccc2c1NC(=O)CN1CCN(Cc2ccc3c(c2)OCO3)CC1,-73.7
13,COc1ccc(C(=O)NCCc2ccc(Cl)cc2)cc1S(=O)(=O)N1CCCCC1C (centres unmarked),-52.3
14,CC(C)CN1CCN(Cc2nc(C(C)C)cs2)CC1CCO (centres unmarked),1.27
15,COc1ccc(C/C(O)=C(\C#N)c2nc3ccccc3s2)cc1,11.6
16,CCN(CC)CCCN1CC(=O)N2[C@@H](Cc3c([nH]c4ccccc34)C2(C)C)C1=O,1.24
17,CC[N+](C)(CC)CCCCOc1ccc2c(c1)C(=O)c1cc(OCCCC[N+](C)(CC)CC)ccc1-2.[I-],12.9
18,CCOc1ccc(NC(=O)C2CCN(C(=O)C3CC(=O)N(c4ccc(C)cc4)C3)CC2)cc1 (centres unmarked),-22.1
19,C=CCc1c(C)nc(SC(C)C)[nH]c1=O,-2.85

row,SMILES,"hERG current change (%, negative = inhibition) at 10uM [%]"
1,Cc1ccc2nc(C3CCN(C(=O)NCc4ccccc4)CC3)[nH]c2c1,-30
2,COc1ccc(-c2cc(=O)oc3cc(OCC(=O)N4C[C@H]5C[C@@H](C4)c4cccc(=O)n4C5)ccc23)cc1,-53.5
3,NNC(=O)c1n[nH]c2c1CC(C1CCCCC1)CC2 (centres unmarked),10.8
4,CN1CCN(c2ccccc2NC(=O)c2ccc(-c3ccccc3[N+](=O)[O-])o2)CC1,-67.9
5,Cc1nn(CC(=O)N2CCCCCC2)c(=O)c2cc3occc3n12,14.6
6,Cc1ccc(CCC(=O)Nc2ccc([N+](=O)[O-])cc2)o1,0.967
7,Cc1nn(CC(=O)NCCCN2CCC(Cc3ccccc3)CC2)c(=O)c2cc(-c3ccccc3)nn12,-77
8,COc1ccc(-c2nnn(Cc3nn[nH]n3)n2)cc1OC,3.25
9,COc1ccccc1CNC(=O)C(C)n1nc(C)c2c(C)n(-c3ccccc3)nc2c1=O (centres unmarked),-0.0415
10,Cc1ccccc1C(=O)NC1CCN(CC(=O)Nc2ccc3c(c2)OCO3)CC1,-47.3
11,CCC(C)c1ccc(NC(=S)NC2CCN(Cc3ccccc3)CC2)cc1 (centres unmarked),-61.8
12,CN(C)c1ccc(C=Nc2cnn(C)c2C(N)=O)cc1,0.759
13,O=C(Nc1ccc2nn(-c3ccccc3)nc2c1)c1ccco1,7.51
14,COc1cccc(O)c1CN1CCCC(C(=O)c2sccc2C)C1 (centres unmarked),-45.9
15,[Cl-].c1ccc(COc2ccc(-c3sc(Nc4ccccc4)n[n+]3-c3ccccc3)cc2)cc1,-43.9
16,COc1ccc(CN2CCCC(C(=O)c3ccc(Cl)cc3)C2)c(OC)c1 (centres unmarked),-75.2
17,Nc1ccc(C#Cc2c(-c3ccsc3)oc3ccc(N4CCOCC4)cc23)cc1,5.98
18,CCOc1ccc(N2CCc3c(C)nc(SC)nc32)cc1,-2.26
19,O=C(O)CNC1=NCCCCC1,0.366

row,SMILES,"hERG current change (%, negative = inhibition) at 10uM [%]"
1,COc1cc(/C=N/Nc2ccc(F)cc2F)cc(OC)c1O,-2.17
2,CCN(CC(=O)NCc1cccs1)S(=O)(=O)c1ccc(NC(C)=O)cc1,-7.22
3,CCN(CC)C(=O)CC(c1ccc(F)cc1)c1ccc(OC)cc1 (centres unmarked),-25.1
4,Cn1c(CN2CCCCC2)nc2cc(NS(=O)(=O)c3ccc(F)cc3)ccc21,-54.2
5,O=S(=O)(c1ccc(C(F)(F)F)cc1)N1CCCN(c2ccc(C(F)(F)F)cn2)CC1,5.3
6,COc1ccc([N+](=O)[O-])cc1N(CC(O)CN1CCOCC1)S(=O)(=O)c1ccccc1 (centres unmarked),20
7,CCn1nc(C)c(Br)c1-c1nc(-c2cccc(C)c2)no1,19.1
8,CC(=O)N1N=C(c2cccc([N+](=O)[O-])c2)OC1c1ccc(Br)cc1 (centres unmarked),-7.59
9,COc1ccc(NC(C)=O)cc1NC(=O)CN1CCN(C(=O)c2ccco2)CC1,13.9
10,CC(C)Oc1ccc(OCCn2c(S(=O)(=O)O)nc3c(N)ncnc32)cc1,15.9
11,CC(C)(C)C(=O)Nc1nc2c(s1)CN(Cc1ccccc1)CC2,14.2
12,CC1=C(C(=O)N2CCCCC2)C2(CCC(C)CC2)OC1=O (centres unmarked),-6.74
13,CN(C(=O)CSc1nnc(-c2ccccc2)o1)c1c(N)n(Cc2ccccc2)c(=O)[nH]c1=O,12
14,CCOc1cccc(OCCCCn2ccnc2)c1,-9.04
15,CN(C(=O)COC(=O)C12CC3CC(CC(C3)C1)C2)c1c(N)n(Cc2ccccc2)c(=O)[nH]c1=O,7.54
16,COc1ccc(Cl)cc1NC(=O)CN1CCN(S(=O)(=O)N2CCOCC2)CC1,-55.9
17,O=C(Nc1ccccc1N1CCCC1)c1ccco1,6.36
18,CC(C)CN(C(=O)COC(=O)c1ccc2c(c1)NC(=O)CS2)C1CCS(=O)(=O)C1 (centres unmarked),13.1
